We go through 95 molecules from PubChem BioAssay AID624304 (Sanford-Burnham Center for Chemical Genomics, 2012).

The structures appear in SMILES notation. About 1,800 (0.5%) of roughly 360,000 compounds were called active.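 How the source made its calls: active means interference check ratio from 0.5 to 1.5 plus GFP to RFP signal ratio inhibition reaching or exceeding a fixed threshold (cut at about 30% in these data, passing the limit was not always enough); inactive means the rest.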 The sample as a whole holds a higher share of actives than the screen did.

The nature of the assay: suppressors of acrylamide-induced Pgst-4::GFP reporter in worms, primary screen, SKN-1 inhibitor project, whole organism, uHTS, GFP/RFP fluorescence ratio, strain VP596 (AID 624304). To be noted: C. elegans VP596 Pgst-4::GFP/RFP ratio, 24 h, at 21.8 µM, stronger effect = higher value.
`N#Cc1nc(-c2cccc3ccccc23)oc1N`: the inhibition was 16.8% (inactive). The figure for `Cc1nc2cc(NC(=O)CSc3nc4c(C)cccc4cc3C#N)ccc2s1` is -3.68% (inactive).

Take `COc1cc(C(=O)Nc2nccs2)cc(OC)c1OC`: the inhibition was 41.9% (active). Consider `Cn1nc(C(C)(C)C)c([N+](=O)[O-])c1C(N)=O`, for which the inhibition was 11.7% (inactive).

Turning to `COc1cccc(NC(=O)C2C(c3ccccc3)C2(Cl)Cl)c1` (stereo not given), the inhibition was -10.4% (inactive). As to `Clc1ccc(-c2csc(-c3ccncc3)n2)cc1`, the inhibition is 73.1% (active). Then `Oc1cccc2cc(-c3ccncc3)cnc12`, with -1.84% (inactive). Then `CC(=O)Nc1ccc(NC(=O)[C@@H](NC(=O)c2cccc(C)c2)C(C)C)cc1`, with 12.9% (inactive). Then `O=[N+]([O-])c1cc([N+](=O)[O-])c(Oc2cc(F)cc(F)c2F)cc1NN1CCCCC1`, with 15.8% (inactive); and `CC(=O)c1c(C)n([O-])c2ccccc2[n+]1=O`, with 36.9% (active); and `CCC(=O)N1CCc2cc(S(=O)(=O)CCC(=O)N3CCN(c4ccccc4F)CC3)ccc21`, with 20.2% (inactive). As to `O=C(NCCCn1ccnc1)c1cc(-c2ccccc2)on1`, the inhibition is 8.95% (inactive). Turning to `Cc1ccc(-c2ccc(CN3C(C(C)C)C(=O)N(Cc4cn(CCC5OCCO5)nn4)CCS3(=O)=O)cc2)cc1` (stereo not given), the inhibition was 12.6% (inactive). Take `C=C(C)c1cccc(C(C)(C)NC(=O)NC2CCCC2)c1`: the inhibition was -1.51% (inactive). The figure for `Brc1ccc2nc(N3CCCC3)sc2c1` is 52% (active); for `OC(c1nnc(-c2ccccc2)o1)c1cccs1` (stereo not given) it is -9.63% (inactive); for `COc1ccc(-c2c(C(C)=O)c(C)nc3sc4c(=O)n(-c5ccc(C)cc5)nnc4c23)cc1` it is 12.1% (inactive). Then `COc1cccc(C2SCC(=O)N2c2cccc(C)c2)c1OC` (stereo not given), with 2.8% (inactive); and `Fc1ccc(COc2ccc(-c3nnco3)cc2)cc1`, with 77.7% (active); and `O=C(NC(c1ccc(Cl)cc1)c1cnccn1)C1CCN(Cc2ccc(Cl)cc2)CC1` (stereo not given), with -1.18% (inactive). For `COC(=O)Nc1sc2nc(C)cc(C)c2c1-n1cccc1`, the inhibition is 6.78% (inactive).

In the case of `CCCc1cc(=O)n2[nH]c(SCc3ccccc3)nc2n1`, the inhibition was 11.9% (inactive). Then `COc1ccc(CC(NC(C)=O)C(=O)N2CCN(C(=O)Nc3cccc(Cl)c3)CC2)cc1OC` (stereo not given), with 40.7% (active); and `N#Cc1c(C(F)(F)F)cc(-c2ccccc2)nc1SCC(=O)N1CCOCC1`, with 2.8% (inactive). The figure for `COc1cc2c(C(=O)N3CCN(C)CC3)c(CSc3ccccc3)n(C)c2cc1Br` is -4.81% (inactive). The figure for `CCn1c(SCc2cc(=O)n3ccsc3n2)nc2ccccc21` is 13.5% (inactive); for `CN=C1C=C/C(=N/N=c2\ccn(O)cc2C)C=C1C` it is 41.1% (active); for `O=C(CSc1cccc[n+]1[O-])c1ccc(-c2ccccc2)cc1` it is -20.6% (inactive). For `C=C(C)c1cccc(C(C)(C)NC(=O)N2CCN(c3ncccn3)CC2)c1`, the inhibition was 36.7% (active). Then `CNc1cc(-c2c(OC)cccc2OC)ncn1`, with 4.47% (inactive); and `O=C(O)c1cccc2c1C(=O)N(C1CCCC1)C2`, with -4.43% (inactive); and `COc1ccc(/C=C/C2=CC(C)(C)NC(=S)N2)c(OC)c1`, with -2.28% (inactive). Take `Brc1ccc(-c2noc(-c3ccccc3)n2)o1`: the inhibition was 53.9% (active). The figure for `c1ccc2c(c1)CCc1snnc1-2` is 11% (inactive); for `COc1ccc(C2C3=C(OC(C)=O)c4ccccc4C3=Nc3c2c(=O)n(C)c(=O)n3C)cc1` (stereo not given) it is 2.4% (inactive); for `FC(F)(F)c1ccc2nnc(-c3c(Cl)cccc3Cl)n2c1` it is 13.4% (inactive). Then `CCN(CC)c1ccc2oc(=O)c(C)nc2c1`, with 40.8% (active); and `Fc1ccc(-c2ccc(CNCc3ccccn3)o2)cc1Cl`, with -1.67% (inactive); and `Cc1cc(OCc2cc(C(=O)NCc3cc(C(C)C)no3)no2)cc(C)c1Cl`, with 1.98% (inactive). With `Cc1cc(NC(=O)CSc2ncc(C(F)(F)F)cc2Cl)no1`, the inhibition was -6.53% (inactive). Then `COCCNC(=O)CCCN1C(=O)c2ccccc2Sc2ncccc21`, with 4.78% (inactive); and `Cn1c(SCC(=O)N2CCOCC2)nnc1-c1ccc2ncccc2c1`, with 3.82% (inactive).

Turning to `Cn1c(=NC(=O)c2ccco2)sc2cccc(F)c21`, the inhibition was 7.91% (inactive). On to `Cc1cccc(C(=O)N[C@H](C(=O)NCc2cccs2)C(C)C)c1`, for which the inhibition was 1.58% (inactive).

On to `CC1Cc2ccccc2N1S(=O)(=O)c1cccc(C(=O)OCC(=O)N2CCOCC2)c1` (stereo not given), for which the inhibition was 17.4% (inactive).

As for `CC1(C(=O)NS(=O)(=O)c2cccc(F)c2)CCN1C(=O)Cc1ccc(Cl)cc1Cl` (stereo not given), the inhibition is 15.6% (inactive). On to `COC(=O)CCCC1=CC2=CC(=O)C(C)(OC(=O)c3cccs3)C(=O)C2=CN1CC(C)C` (stereo not given), for which the inhibition is 41% (active). Regarding `O=S(=O)(c1ccc(Sc2nnc3ccccn23)nc1)N1CCOCC1`, the inhibition was 10.2% (inactive). Then `Fc1cccc2ncnc(OCc3ccccc3)c12`, with 3.79% (inactive); and `CCn1c(=S)[nH]c2cc(S(=O)(=O)N3CCOCC3)ccc21`, with -5.66% (inactive). The figure for `CC(=O)N1CCN(c2ccc(NCc3ccc(C(C)C)cc3)cc2)CC1` is 36.1% (active); for `COc1ccccc1OCC(=O)OCn1c(SC)nnc(C)c1=O` it is 5.86% (inactive); for `Cc1cc2c(cc1S(=O)(=O)NCc1ccc(Cl)cc1)OCC(=O)N2` it is -19.4% (inactive). For `Cc1cc(C)c2cc(C#N)c(N3CCNCC3)nc2c1`, the inhibition was 5.2% (inactive). Then `Cc1cc2c(=O)n(CC(=O)NCC(=O)Nc3ccc(C(C)C)cc3)cnc2s1`, with -0.0427% (inactive); and `COc1ccc2nc(-c3ccccn3)ccc2c1`, with 18.4% (inactive); and `COC(=O)c1ccc(C2NC(=O)NC(C)=C2C(=O)N(C)C)cc1` (stereo not given), with 0.51% (inactive). The figure for `Brc1ccc(-c2nnc(-c3ccccc3)o2)o1` is 47.1% (active); for `CC(=O)N1CCN(C(=O)C2(NC(=O)Nc3ccc(C)cc3)CCCCC2)CC1` it is -13.7% (inactive); for `O=C(Nc1ccc(Cl)c(Cl)c1)N1CC=C(c2ccccc2)CC1` it is 13.1% (inactive).

On to `CN(Cc1nc2ccccc2c(=O)[nH]1)Cc1cc(=O)oc2ccc3ccccc3c12`, for which the inhibition is 14.1% (inactive). The figure for `C=CCn1c(CC(=O)Nc2cccc(OC)c2)nnc1SCC(=O)NC1CCCCC1` is 37.9% (active); for `CC1(C)NC(=O)N(CCCCSc2ccc(Cl)cc2)C1=O` it is 4.13% (inactive). Then `CCOC(=O)C1=C(C)NC2=C(C(=O)CC(C)(C)C2)C1c1ccsc1` (stereo not given), with 1.51% (inactive); and `O=C(NC(=S)Nc1ccc(Cl)c(C(=O)O)c1)c1cncc(Br)c1`, with -0.232% (inactive). Turning to `Nc1cc(C(F)(F)F)ccc1N1CCOCC1`, the inhibition was 2.47% (inactive).

Regarding `NC(=O)C1CCN(C(=O)c2ccc(C(F)(F)F)cc2)CC1`, the inhibition was 1.88% (inactive). In the case of `CC(C)c1nnc(NC(=O)C2CC(=O)N(CCc3ccc(F)cc3)C2)s1` (stereo not given), the inhibition was -6.45% (inactive). For `O=C(NCc1cccnc1)c1nc(-c2cccs2)no1`, the inhibition is 7.29% (inactive). `O=C(Nc1cc(F)ccc1F)c1ccc2c(=O)n3c(nc2c1)CCC3`: the inhibition was -4.08% (inactive).

For `CCc1ccc(C(=O)NC(=S)Nc2ccccc2N2CCOCC2)cc1`, the inhibition is 11% (inactive). As for `Cc1nn(CC#N)c(=O)n1N(C)c1ncc(C(F)(F)F)cc1Cl`, the inhibition is -3.68% (inactive).

Regarding `CCOC(=O)c1cccc(NC(=O)CN2C(=O)C3CC=CCC3C2=O)c1` (stereo not given), the inhibition is 6.29% (inactive). The figure for `COc1ccccc1NC(=O)CCN1CCN(c2ccc(Cl)cc2)CC1` is 8.41% (inactive); for `CSCCNCc1cn(-c2ccc(F)cc2F)nc1-c1ccccc1C` it is -14.2% (inactive).

With `CC(Oc1ccc(Cl)cc1)C(=O)Nc1ncccn1` (stereo not given), the inhibition is 11.8% (inactive).

For the molecule `O=S(=O)(Cc1cc(Cl)nc(-c2cccnc2)n1)c1ccccc1`, the inhibition was -15.6% (inactive). Take `CCOc1cc(C)ccc1OCc1nnc(SCC(=O)Nc2cccc(C(=O)O)c2)n1-c1ccccc1`: the inhibition is -9.28% (inactive). Take `O=C1CCC([N+](=O)[O-])C(c2ccccc2Br)N1` (stereo not given): the inhibition is 9.01% (inactive). The figure for `COc1ccc(C)cc1NC(=O)c1[nH]c(C)c(C(C)=O)c1C` is -2.27% (inactive); for `COCCN(C(=S)Nc1cccc(Cl)c1C)C(C)c1ccco1` (stereo not given) it is 2.25% (inactive). Then `CCCCNC(=O)CSc1nc2ccc(NC(=O)CSc3nnc(COc4ccccc4C)n3C)cc2s1`, with 39.2% (active); and `COc1ccccc1Cn1c(C)nnc1-c1cnn(C)c1N`, with 10.4% (inactive); and `CC(=O)Oc1ccc(C(=O)Nc2nccs2)cc1`, with 3.06% (inactive). Then `Cc1ccc(F)cc1NC(=O)CSCc1c(C)noc1C`, with -5.42% (inactive).

For `O=C(NCCc1ccccc1)C1CCC(Cn2c(=O)c3ccccc3n(Cc3cccnc3)c2=O)CC1` (stereo not given), the inhibition was 2.01% (inactive). With `O=C(CCCN1C(=O)/C(=C/c2cccs2)SC1=S)Nc1ccc(O)cc1`, the inhibition is 38.3% (active). Then `CC1CN(C(=O)CCC(=O)NCCCN2CCC(Cc3ccccc3)CC2)c2cc(Cl)ccc2O1` (stereo not given), with 14.9% (inactive); and `Oc1ccc(-c2nncn2-c2ccccc2)cc1`, with 3.4% (inactive).

For the molecule `NC(=O)C1CCN(C2OC(=O)c3ccccc32)CC1` (stereo not given), the inhibition is -35.9% (inactive). As to `O=C(CSc1nnnn1-c1ccccc1)NCc1ccco1`, the inhibition is -15% (inactive). As for `O=C(Nc1ccc(-n2cccn2)cc1)C1CCN(Cc2ccsc2)CC1`, the inhibition is -1.22% (inactive).

In the case of `FC(F)(F)c1ccc(-c2cccc3c2C2CC3CCN2Cc2ccccc2)cc1` (stereo not given), the inhibition is 7.81% (inactive). As to `CC1Cc2ccccc2N1C(=O)CSc1nnc(C2CC2)n1C` (stereo not given), the inhibition is 8.36% (inactive).

On to `Nc1nonc1-c1noc(-c2ccc(Br)o2)n1`, for which the inhibition was 34.9% (inactive).
